Assay outcomes: PubChem BioAssay, National Center for Advancing Translational Sciences (NCATS)
Hits are enriched below; roughly 2.9% of the tested compounds scored in any of these assays.
DRD3 antagonist – antagonists of human D3 dopamine receptor | max response, negative = inhibition, % | AID 652054 | P35462 | D3R cells, DiscoveRx beta-arrestin luminescence, antagonist mode; hits give low values | hit rate 2.5% among 360,000; in the data active means max response below about -50%; inconclusive means no clear call, values can overlap the other calls; further: on the % scale 0 is the no-effect control and ±100 the full control effect
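Cells expressing the human receptor were seeded at 1500 cells/well, incubated overnight at 37 degrees C in 5% CO2, then exposed to library compounds with dopamine controls for 90 minutes at 37 degrees C before luminescent detection.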
D3 ag – agonists of human D3 dopamine receptor; hit rate 0.58% among 410,000; D3R DiscoveRx beta-arrestin cells, luminescence, 90 min; max activation, %; in the data active means max activation above about 30%; further: 0% is about no effect
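Agonist mode: compounds and dopamine controls were applied to plated cells for 90 min at 37 degrees C after an overnight attachment at 1500 cells/well. Luminescent read-out followed 30 - 60 minutes at room temperature with DiscoveRx detection reagent.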
B2AR arrestin – recruits beta-arrestin to the human beta2-adrenergic receptor | beta-arrestin recruitment to beta2AR, cell-based reporter | P07550 | Potency, µM (titrated, usually from 46.1 µM), for the others: at the highest dose activation, most hits filed as activators | AID 492947 | hit rate 0.02% among 330,000;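 further: potency means the concentration at half of the fitted maximal effect; 0% = DMSO controls and full agonism = EC100 isoproterenol or metaproterenol; nearly all actives have a fitted effect of over 65% in size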
a7 integrin act – integrin-mediated muscular dystrophy alleviation activation. alpha7betagal myoblasts, beta-gal FDG fluorescence, 48 h. hit rate 0.064% among 350,000. Potency, µM (top dose mostly 38.3 µM), for the others: top-dose activation, usual class: activators;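 further: potency means the concentration at half of the fitted maximal effect; 100% = response of the positive control SU9516; nearly all actives have a fitted effect of over 60% in size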
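Alpha7betagal+/- myoblasts (passage 13) were plated 16-24 hr, then exposed to compounds (1:260 dilution of DMSO stock) for 48 hours at 37C. After MPER lysis, β-galactosidase reporter activity was read as FDG fluorescence (ex 480/em 540) after 30 minutes.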
mIDH1 inhibitor – blocks human mutant IDH1 R132H enzyme; O75874; IDH1-R132H enzyme, NADPH consumption, diaphorase/resazurin fluorescence; Potency, µM (doses to about 76.6 µM), for the others: at the top dose activity change, negative = inhibition, actives largely listed as inhibitors; hit rate 0.093% among 390,000; further: potency means the concentration at half of the fitted maximal effect; on the % scale 0 is the no-effect control and ±100 the full control effect; nearly all actives have a fitted effect of over 65% in size
Target sequence (O75874 whole entry R132H, stated change not applied): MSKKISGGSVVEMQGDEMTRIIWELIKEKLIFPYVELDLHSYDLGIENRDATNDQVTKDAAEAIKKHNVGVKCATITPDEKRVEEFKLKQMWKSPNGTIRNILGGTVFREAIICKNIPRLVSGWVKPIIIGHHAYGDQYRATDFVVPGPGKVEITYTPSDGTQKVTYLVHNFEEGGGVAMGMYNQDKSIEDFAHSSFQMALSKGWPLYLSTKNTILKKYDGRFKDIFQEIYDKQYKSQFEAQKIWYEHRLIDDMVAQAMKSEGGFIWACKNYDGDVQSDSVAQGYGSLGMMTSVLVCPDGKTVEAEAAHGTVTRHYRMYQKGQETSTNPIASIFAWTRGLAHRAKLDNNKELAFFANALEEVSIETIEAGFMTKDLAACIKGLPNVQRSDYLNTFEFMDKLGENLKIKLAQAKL
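IDH1-R132H (0.5 ug/mL dispensed) in pH 7.5 Tris buffer was preincubated 30 min with compound, then given a substrate mix of 0.016 mM NADPH and 2 mM alpha-KG for 80 min at room temperature; remaining NADPH was read by diaphorase/resazurin fluorescence.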
* = called active by the depositor; ? = inconclusive; . = no result given; [ ] = dose if it differs, or a comment. Unless noted, the call rests on the fitted dose curve; in most records, active means well fitted curve in the direction sought with a large enough effect; inconclusive means small, poorly fitted or top-dose-only effect, or another doubt; inactive means no such curve, though single readings can be large; an effect the other way counts as inactive or inconclusive.

SMILES | DRD3 antagonist | D3 ag | B2AR arrestin | a7 integrin act | mIDH1 inhibitor
CC1=C(C(=O)Nc2cc(C)cc(C)c2)C2(CCCCC2)OC1=O | . | -8 | . | . | .
COc1ccc(OC)c(-c2cc(C(=O)Nc3c(C)nn(Cc4ccccc4)c3C)no2)c1 | 23 | 35* | 0% | -16% | 4%
COc1ccccc1C(NC(=O)C1CCN(CCOc2ccc(Cl)cc2)CC1)c1ccccn1 (configuration not stated) | -78* | -8 | . | . | .
NC(=O)[C@H]1O[C@@H](O)[C@H](O)[C@@H](O)[C@@H]1O | . | -6 | . | . | .
COC(=O)C(Cc1c[nH]c2ccccc12)NC(=O)CNC(C)=O (configuration not stated) | -53* | 1 | 0% | 12% | 0%
O=C(Nc1nnc(C2CC2)s1)c1ccc(Cl)c(S(=O)(=O)N2CCc3ccccc3C2)c1 | 0 | 41* | 1% | -16% | 1%
CCc1c(C2(O)CCCCC2)[nH]c2ncccc12 | 11 | 1 | -1% | 10µM* | -2%
Oc1ccc2ccccc2c1CN1CCOCC1 | -10 | -7 | 0% | -7% | 9%
CC(C)(NC(=O)NC(CO)c1ccccc1)c1cccc(C(C)(C)NC(=O)NC(CO)c2ccccc2)c1 (configuration not stated) | -1 | 14 | 6.5µM* | 6% | 3%
FC(F)(F)c1cc(-c2cccs2)nc(-n2cc(Br)cn2)n1 | 16 | 10 | 0% | 17% | 5%
CCC(CNc1cc(OC)cc2cccnc12)NC1CCCCC1 (configuration not stated) | -57* | -16 | 0% | -71% | 23%
COc1ccccc1/C=C/CN1CCC(Oc2ccc(C(=O)N3CCCCC3)cc2)CC1 | -105* | -50 | 3% | -31% | 1%
N#Cc1c(NC(=O)CCN2C(=O)c3ccccc3C2=O)oc(-c2ccccc2)c1-c1ccccc1 | -85* | -6 | 0% | 5% | -2%
O=C1CC(SCc2nc3ccccc3[nH]2)C(=O)N1c1cccc(Cl)c1 (configuration not stated) | -24 | -1 | 0% | -26% | 1%
COc1ccc(C(CNC(=O)COc2ccc(C)c(C)c2)N2CCCCC2)cc1 (configuration not stated) | -100* | -17 | 0% | -6% | 7%
CCOC(=O)[C@H](CS)NCCN[C@@H](CS)C(=O)OCC | . | 0 | . | . | .
COc1ccc(C(CNC(=O)c2oc3ccc(C)cc3c2C)N2CCCCC2)cc1 (configuration not stated) | -104* | -15 | 0% | 18% | -5%
COc1cnc(-c2ccccn2)nc1Sc1ccc(C)cc1 | -3 | -8 | 1% | -44% | -3%
C=CCn1c(SCC(=O)Nc2ccc3c(c2)OCO3)nnc1-c1ccccc1 | 0 | 0 | 0% | 7% | 11%
CN(C)c1ccc(CN(CC2CCCO2)C(=O)COc2ccc(Cl)cc2)cc1 (configuration not stated) | . | 10 | . | . | 15%
C=C[C@]1(C)C[C@@H](OC(=O)CSC(C)(C)CNC(=O)[C@H](N)C(C)C)[C@]2(C)[C@H](C)CC[C@]3(CCC(=O)[C@H]32)[C@@H](C)[C@@H]1O | . | -2 | . | . | .
COc1cccc(C(NC(C)=O)c2nc(-c3cnn(C)c3)cs2)c1 (configuration not stated) | 21 | 8 | . | . | .
CC(=O)NC(c1ccco1)c1cc(Cl)c2ccc(N(C)C)nc2c1O (configuration not stated) | . | . | 4% | . | .
CC(=O)c1coc2ccc(OCCN3CCCCC3)cc12 | -84* | -36 | 0% | -49% | 5%
CCN1CCN(Cc2cccc(Oc3ccc(Cl)cc3)c2)CC1 | -63* | -32 | 0% | -35% | 0%
SMILES | DRD3 antagonist | D3 ag | B2AR arrestin | a7 integrin act | mIDH1 inhibitor
COc1ccc(O)c(-c2[nH]ncc2C(=O)c2ccccc2)c1 | -57* | -6 | 0% | 19% | 9%
O=C(O)C1CCN(S(=O)(=O)c2ccc(N3CCCC3C(=O)O)c([N+](=O)[O-])c2)CC1 (configuration not stated) | -82* | -20 | -1% | 8% | 1%
C=CCN(CC=C)CCOc1ccc(C)cc1[N+](=O)[O-] | -96* | -9 | 0% | -15% | 3%
O=C(NCC(c1ccc(F)cc1)N1CCOCC1)c1ccc(-c2ccccc2)cc1 (configuration not stated) | -9 | 0 | 0% | ? | -2%
CC(C)=CCc1c(O)cc2c(=O)c3ccc(O)cc3oc2c1O | 9 | -11 | . | -9% | 0%
COc1ccc(/C=C/C(=O)Nc2ccccc2C(=O)NCC(c2ccc(OC)cc2)N(C)C)cc1 (configuration not stated) | -96* | -29 | 0% | -39% | -4%
O=C(NCc1ccc2c(c1)OCO2)C1CCN(Cc2cnn(-c3ccccc3)c2-n2cccc2)CC1 | ? | -13 | . | 20% | 9%
CN1CCN(Cc2c(C#N)c3ccccc3n2C)CC1 | -6 | -5 | 0% | -11% | 3%
CC1CCCCN1C(=O)CSc1nc2ccccc2nc1Cc1ccccc1 (configuration not stated) | . | -15 | . | . | -5%
Fc1cc2[nH]cnc2cc1Cl | 0 | -2 | 0% | 0% | 7%
CCOc1ccc(OCCNC2CCCC2)cc1 | -60* | -3 | 0% | -14% | 4%
COc1ccc(C(CNC(=O)COc2cc(C)cc(C)c2)N2CCCCC2)cc1 (configuration not stated) | . | -21 | . | . | -2%
O=C(CSc1nc(-c2ccccc2)c2ccccc2n1)Nc1ccc(F)cc1 | . | -10 | . | . | 12%
CC1CN(C(=O)CCC(=O)NCCCN2CCN(Cc3ccccc3)CC2)c2cc(Cl)ccc2O1 (configuration not stated) | -90* | -2 | -1% | -28% | -2%
Cc1cc(N(CCO)CCO)ccc1N=Nc1cc(F)ccc1F | -74* | -8 | 0% | 8% | 1%
CC(C)NC(=O)c1ccc(CN2CCC(Cc3ccccc3)CC2)cc1 | -80* | -24 | 0% | -31% | 0%
CCc1ccc(S(=O)(=O)Nc2cc(SCC(=O)O)c(O)c3ccccc23)cc1 | -63* | -2 | 0% | -37% | 11%
COCCNC(=O)CCC1CCN(C/C=C/c2ccccc2OC)CC1 | -56* | -20 | -1% | -2% | -1%
O=[N+]([O-])c1ccc(N2CCN(S(=O)(=O)c3ccccc3)CC2)cc1NCC1CCCO1 (configuration not stated) | -4 | 1 | -1% | -5% | 2%
CCC(=O)NC(c1cccs1)c1cc([N+](=O)[O-])c2cccnc2c1O (configuration not stated) | -69* | -23 | 1% | -12% | ?
CNC(=O)NC(=O)C(C)OC(=O)c1c2c(nc3ccccc13)/C(=C/c1cccs1)CC2 (configuration not stated) | 2 | 37* | 0% | 4% | 6%
CCN1CCN(c2ccc(NC(=O)COc3ccccc3Cl)cc2)CC1 | -64* | 2 | -1% | 13% | 3%
CCOc1ccc2nc(N3CCCCCC3)sc2c1 | -8 | 13 | 0% | -21%[7.66 µM] | 6%
C[C@@H]1CN([C@H](C)CO)S(=O)(=O)c2ccc(-c3ccc(C(=O)N(C)C)cc3)cc2O[C@H]1CN(C)C(=O)Cc1ccccn1 | 34 | 7 | . | 10% | -1%
COC(=O)c1cc(OC)c(OC)cc1NC(=O)Cn1nnc(-c2ccccc2Cl)n1 | 6 | 52* | -1% | -9% | 4%
CC1(Oc2cccc(C#N)c2)CCN(Cc2ccccc2OC(F)F)C1 (configuration not stated) | -89* | -10 | . | . | .
